Measured values: PubChem BioAssay (EPA / NIEHS)
“And” between values parts separate entries of the source, which are not always exact repeats. Identical values can stand only once. Inconclusive results are not listed. Some structures have more than one record in an assay (separate samples or runs), and their calls can disagree. The source made the active and inactive calls. How the source made its calls: active means hit-call score of the fitted dose curve at least 0.9, where 1 is the maximum; inconclusive means response in the unintended direction; inactive means score below 0.9.

Tests used:
[1] = molecular target: human Peripheral-type Benzodiazepine Receptor (PBR), TSPO (gene 706) (UniProt P30536); test: NVS_MP_hPBR: NovaScreen (NVS) Membrane Protein Assay for human Peripheral-type Benzodiazepine Receptor (PBR) (AID 2283331);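 further: hits reduce radioligand binding relative to DMSO baseline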
human Peripheral-type Benzodiazepine Receptor (PBR), TSPO (gene 706), sequence (P30536 whole entry, looked up): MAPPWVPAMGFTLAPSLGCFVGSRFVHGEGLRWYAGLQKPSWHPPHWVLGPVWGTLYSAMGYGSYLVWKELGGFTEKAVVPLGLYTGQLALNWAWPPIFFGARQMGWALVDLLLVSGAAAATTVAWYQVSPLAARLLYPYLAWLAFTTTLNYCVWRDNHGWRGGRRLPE
Outline: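 Radioligand displacement on human colonic cell membranes, 1 h incubation; bound radioactivity by filtration and scintillation counting. Primary screen in duplicate at 25 uM single concentration, actives followed up in concentration series; loss of binding versus DMSO.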

[2] = molecular target: rat Peripheral-type Benzodiazepine Receptor (PBR), Tspo (gene 24230) (UniProt P16257); test: NVS_MP_rPBR: NovaScreen (NVS) Membrane Protein Assay for rat Peripheral-type Benzodiazepine Receptor (PBR) (AID 2283335)
rat Peripheral-type Benzodiazepine Receptor (PBR), Tspo (gene 24230), sequence (P16257 whole entry, looked up): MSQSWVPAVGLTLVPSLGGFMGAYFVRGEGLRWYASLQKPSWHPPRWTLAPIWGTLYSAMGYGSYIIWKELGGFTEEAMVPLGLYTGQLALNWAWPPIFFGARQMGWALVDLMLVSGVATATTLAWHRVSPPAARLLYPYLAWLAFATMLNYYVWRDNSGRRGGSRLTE
Outline: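 Radioligand displacement, rat kidney membrane prep, 1 h exposure, filter-based scintillation read; DMSO baseline, loss-of-signal scored. Primary screen at 25 uM in duplicate, actives followed up in concentration series.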

NCBI gene 100848466 = test: NVS_NR_bPR: NovaScreen (NVS) Nuclear Receptor Binding Assay for bovine Progextron Receptor (PR) (AID 2283343);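 on AC50: actives lower bound radioligand signal below DMSO meaning displacement of the label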
Outline: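 Bovine uterine membrane preparation; radioligand displacement read by scintillation counting 18 h after dosing. Primary screen single concentration, 25 uM, in duplicate; actives followed up in concentration series. Signal loss versus DMSO baseline.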

[3] = molecular target: chimpanzee Androgen Receptor (AR), AR (gene 747460) (UniProt O97775); test: NVS_NR_cAR: NovaScreen (NVS) Nuclear Receptor Binding Assay for chimpanzee Androgen Receptor (AR) (AID 2283346);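 further: radioligand displacement from AR measured by scintillation counting in a cell-free assay; a loss of bound radioligand signal versus DMSO counts as binding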
chimpanzee Androgen Receptor (AR), AR (gene 747460), sequence (O97775 whole entry, looked up): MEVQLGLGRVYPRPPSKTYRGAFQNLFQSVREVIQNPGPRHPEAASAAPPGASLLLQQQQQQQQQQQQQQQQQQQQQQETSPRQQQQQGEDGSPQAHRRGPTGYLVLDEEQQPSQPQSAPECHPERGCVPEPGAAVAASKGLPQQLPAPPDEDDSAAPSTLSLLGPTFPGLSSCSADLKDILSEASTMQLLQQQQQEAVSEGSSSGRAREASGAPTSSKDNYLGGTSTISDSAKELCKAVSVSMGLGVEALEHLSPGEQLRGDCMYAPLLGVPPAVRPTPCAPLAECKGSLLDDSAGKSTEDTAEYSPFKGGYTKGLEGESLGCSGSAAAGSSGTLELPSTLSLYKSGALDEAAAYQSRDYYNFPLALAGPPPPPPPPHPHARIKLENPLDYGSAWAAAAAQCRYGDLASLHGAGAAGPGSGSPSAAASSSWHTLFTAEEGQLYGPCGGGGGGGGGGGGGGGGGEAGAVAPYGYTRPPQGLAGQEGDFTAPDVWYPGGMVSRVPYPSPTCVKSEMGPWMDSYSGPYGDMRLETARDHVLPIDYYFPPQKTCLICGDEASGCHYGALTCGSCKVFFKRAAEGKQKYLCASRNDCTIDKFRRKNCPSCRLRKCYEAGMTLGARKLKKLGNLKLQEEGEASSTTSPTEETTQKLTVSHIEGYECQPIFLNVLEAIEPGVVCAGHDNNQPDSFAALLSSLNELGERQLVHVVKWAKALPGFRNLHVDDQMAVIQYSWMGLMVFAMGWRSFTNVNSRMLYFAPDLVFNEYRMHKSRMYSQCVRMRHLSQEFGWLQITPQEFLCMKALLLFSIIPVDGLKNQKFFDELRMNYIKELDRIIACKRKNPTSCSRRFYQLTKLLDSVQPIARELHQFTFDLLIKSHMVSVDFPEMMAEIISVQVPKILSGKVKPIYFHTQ
Outline: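 Radioligand binding to chimpanzee AR expressed in Sf9/Sf21 cells, cell-free, measured 72 h after dosing by lysate-based scintillation counting. Loss of signal vs DMSO; initial duplicate screen at 25 uM, actives retested in concentration series.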

[4] = molecular target: Estrogen receptor (Homo sapiens) (UniProt P03372); test: OT_ER_ERaERa_1440: Odyssey Thera (OT) 24-hour HEK293T Protein-Complementation Assay for Estrogen Receptor-alpha/-alpha Homodimer (AID 2283349);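 further: hits raise fluorescence above DMSO for agonists and antagonists alike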
Estrogen receptor (Homo sapiens), sequence (P03372 whole entry, looked up, the tested form may be a part): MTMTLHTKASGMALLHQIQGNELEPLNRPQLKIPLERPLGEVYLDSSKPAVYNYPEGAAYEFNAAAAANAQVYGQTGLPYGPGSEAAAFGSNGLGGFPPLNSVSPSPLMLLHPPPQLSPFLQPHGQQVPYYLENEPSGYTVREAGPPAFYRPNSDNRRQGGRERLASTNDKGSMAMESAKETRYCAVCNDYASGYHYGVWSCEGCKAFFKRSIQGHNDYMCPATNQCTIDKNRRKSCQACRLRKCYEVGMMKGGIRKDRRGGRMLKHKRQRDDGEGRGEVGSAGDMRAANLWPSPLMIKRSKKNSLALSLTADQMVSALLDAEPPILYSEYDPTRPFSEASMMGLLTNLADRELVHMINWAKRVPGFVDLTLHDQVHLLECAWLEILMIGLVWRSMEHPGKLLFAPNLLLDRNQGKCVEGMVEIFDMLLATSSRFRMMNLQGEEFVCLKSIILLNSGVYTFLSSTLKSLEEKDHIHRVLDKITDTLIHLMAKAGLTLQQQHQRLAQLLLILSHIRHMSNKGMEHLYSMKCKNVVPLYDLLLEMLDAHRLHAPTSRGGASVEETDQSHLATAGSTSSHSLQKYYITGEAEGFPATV
Outline: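 HEK293T cells stably expressing the human ER alpha ligand-binding domain (aa 310-547) as a homodimer PCA were dosed for 24 hours. Fluorescence intensity was read by laser scanning cytometry, and gain of signal was fitted relative to DMSO vehicle.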

[5] = molecular target: Estrogen receptor (Homo sapiens) (UniProt P03372); test: OT_ER_ERaERa_0480: Odyssey Thera (OT) 8-hour HEK293T Protein-Complementation Assay for Estrogen Receptor-alpha/-alpha Homodimer (AID 2283351);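 further: rise in fluorescence from reassembled reporter fragments on ERα LBD homodimer in nucleus or whole cell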
Outline: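 HEK293T cells stably expressing the human ERα ligand-binding domain (aa 310-547) as a homodimer PCA were dosed with compound for 8 h. Gain of fluorescence intensity versus DMSO vehicle was read by laser scanning cytometry.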

[6] = molecular target: human Androgen Receptor (AR), AR (gene 367) (UniProt P10275); test: NVS_NR_hAR: NovaScreen (NVS) Nuclear Receptor Binding Assay for human Androgen Receptor (AR) (AID 2283332)
Outline: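 LnCAP cell-free extract; radioligand displacement read by scintillation counting after 20 h. Primary screen single concentration 25 uM in duplicate, actives then run as concentration series; loss-of-signal fitted relative to DMSO baseline.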

[7] = molecular target: Voltage-gated inwardly rectifying potassium channel KCNH2 (Homo sapiens) (UniProt Q12809); test: NVS_IC_hKhERGCh: NovaScreen (NVS) Ion Channel Assay for human Potassium Channel ERG (KhERGCh) (AID 2283333)
Voltage-gated inwardly rectifying potassium channel KCNH2 (Homo sapiens), sequence (Q12809 whole entry, looked up): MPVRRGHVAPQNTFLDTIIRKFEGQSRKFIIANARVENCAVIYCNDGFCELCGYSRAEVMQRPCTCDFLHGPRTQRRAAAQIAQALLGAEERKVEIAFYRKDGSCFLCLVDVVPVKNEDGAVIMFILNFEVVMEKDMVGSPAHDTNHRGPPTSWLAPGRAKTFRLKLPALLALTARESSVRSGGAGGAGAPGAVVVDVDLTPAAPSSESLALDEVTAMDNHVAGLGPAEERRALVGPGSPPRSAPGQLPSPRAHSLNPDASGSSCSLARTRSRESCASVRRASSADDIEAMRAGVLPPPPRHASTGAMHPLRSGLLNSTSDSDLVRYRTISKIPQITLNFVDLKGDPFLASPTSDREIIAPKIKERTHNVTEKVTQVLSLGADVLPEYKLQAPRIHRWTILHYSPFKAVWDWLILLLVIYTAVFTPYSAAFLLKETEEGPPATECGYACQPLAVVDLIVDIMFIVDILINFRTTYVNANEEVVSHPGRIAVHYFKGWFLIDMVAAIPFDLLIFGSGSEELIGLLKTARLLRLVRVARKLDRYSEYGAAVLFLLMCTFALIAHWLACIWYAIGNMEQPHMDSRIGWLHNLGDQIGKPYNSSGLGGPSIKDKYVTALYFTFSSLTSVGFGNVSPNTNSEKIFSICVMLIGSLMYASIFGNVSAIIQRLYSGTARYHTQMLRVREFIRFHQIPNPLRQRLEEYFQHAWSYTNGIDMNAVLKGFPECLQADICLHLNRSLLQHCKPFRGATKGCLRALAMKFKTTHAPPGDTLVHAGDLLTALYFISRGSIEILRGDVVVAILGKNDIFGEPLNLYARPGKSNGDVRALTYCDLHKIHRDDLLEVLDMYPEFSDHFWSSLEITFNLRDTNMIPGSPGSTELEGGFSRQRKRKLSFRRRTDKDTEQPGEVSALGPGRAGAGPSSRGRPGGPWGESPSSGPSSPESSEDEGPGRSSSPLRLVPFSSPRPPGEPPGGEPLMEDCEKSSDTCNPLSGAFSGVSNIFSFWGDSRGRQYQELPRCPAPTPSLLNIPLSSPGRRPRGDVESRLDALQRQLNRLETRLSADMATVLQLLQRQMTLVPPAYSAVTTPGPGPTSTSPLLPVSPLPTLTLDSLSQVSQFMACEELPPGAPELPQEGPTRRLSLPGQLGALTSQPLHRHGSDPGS
Outline: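 Cell-free radioligand competition binding on hERG protein extracted from CHO cells, read by filter-based scintillation counting 0.75 h after dosing. Primary screen at 25 uM in duplicate, actives followed in concentration series. Signal loss fitted versus DMSO.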

[8] = molecular target: rat Glycine Receptor, Strychnine-sensitive (GlyRStrySens), Glra1 (gene 25674) (UniProt P07727); test: NVS_LGIC_rGlyRStrySens: NovaScreen (NVS) Ligand-Gated Ion Channel Assay for rat Glycine Receptor, Strychnine-sensitive (GlyRStrySens) (AID 2283341)
Outline: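 Radioligand displacement on rat spinal cord membranes, 1 hr, filter scintillation read-out. Single-concentration duplicate screen at 25 uM; chemicals meeting threshold (e.g., 30% inhibition) rerun in concentration-response up to 50 uM. Loss of binding fitted versus DMSO.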

[9] = molecular target: bovine Gamma-Aminobutyric Acid Type A Receptor Agonist (GABAR Agonist), GABRA1 (gene 780973) (UniProt P08219); test: NVS_LGIC_bGABAR_Agonist: NovaScreen (NVS) Ligand-Gated Ion Channel Assay for bovine Gamma-Aminobutyric Acid Type A Receptor Agonist (GABAR Agonist) (AID 2283338)
bovine Gamma-Aminobutyric Acid Type A Receptor Agonist (GABAR Agonist), GABRA1 (gene 780973), sequence (P08219 whole entry, looked up): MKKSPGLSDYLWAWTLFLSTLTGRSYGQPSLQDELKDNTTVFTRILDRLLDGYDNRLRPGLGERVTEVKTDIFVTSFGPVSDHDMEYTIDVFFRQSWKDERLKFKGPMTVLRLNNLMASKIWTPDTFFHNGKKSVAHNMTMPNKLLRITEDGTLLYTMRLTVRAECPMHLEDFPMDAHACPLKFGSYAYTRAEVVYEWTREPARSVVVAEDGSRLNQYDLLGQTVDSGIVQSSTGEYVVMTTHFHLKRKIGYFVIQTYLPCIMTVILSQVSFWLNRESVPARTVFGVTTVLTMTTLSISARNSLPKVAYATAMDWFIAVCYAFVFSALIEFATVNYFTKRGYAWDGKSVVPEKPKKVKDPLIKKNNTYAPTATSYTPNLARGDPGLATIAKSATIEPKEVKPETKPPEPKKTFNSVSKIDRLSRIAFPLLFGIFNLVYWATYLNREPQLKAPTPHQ
Outline: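 Radioligand binding to bovine cerebellar membranes in agonist format, read by filter-based scintillation counting after 1 h. Primary screen in duplicate at 25 uM, with actives followed in concentration series. Gain of signal versus DMSO.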

[10] = molecular target: human Constitutive Androstane Receptor (CAR), NR1I3 (gene 9970) (UniProt Q14994); test: NVS_NR_hCAR_Antagonist: NovaScreen (NVS) Nuclear Receptor Binding Assay for human Constitutive Androstane Receptor Antagonism (CAR) (AID 2283344)
human Constitutive Androstane Receptor (CAR), NR1I3 (gene 9970), sequence (Q14994 whole entry, looked up): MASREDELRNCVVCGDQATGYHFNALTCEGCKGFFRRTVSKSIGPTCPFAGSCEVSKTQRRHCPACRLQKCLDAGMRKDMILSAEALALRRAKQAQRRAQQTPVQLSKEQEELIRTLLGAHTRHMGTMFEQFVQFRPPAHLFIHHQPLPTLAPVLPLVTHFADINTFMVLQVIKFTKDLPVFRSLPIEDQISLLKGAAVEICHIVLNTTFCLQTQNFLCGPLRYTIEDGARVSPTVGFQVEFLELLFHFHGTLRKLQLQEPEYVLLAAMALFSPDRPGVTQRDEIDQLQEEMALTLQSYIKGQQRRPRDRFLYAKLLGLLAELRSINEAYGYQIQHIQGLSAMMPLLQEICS
Outline: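 Cell-free TR-FRET binding read 1 h after dosing, antagonist mode; loss of signal versus DMSO baseline. Primary screen in duplicate at a single 25 uM; actives retested in concentration series.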

[11] = molecular target: bovine Estrogen Receptor (ER), ESR1 (gene 407238) (UniProt P49884); test: NVS_NR_bER: NovaScreen (NVS) Nuclear Receptor Binding Assay for bovine Estrogen Receptor (ER) (AID 2283345);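 further: actives lower the bound radioligand count which means they displace the ER ligand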
bovine Estrogen Receptor (ER), ESR1 (gene 407238), sequence (P49884 whole entry, looked up): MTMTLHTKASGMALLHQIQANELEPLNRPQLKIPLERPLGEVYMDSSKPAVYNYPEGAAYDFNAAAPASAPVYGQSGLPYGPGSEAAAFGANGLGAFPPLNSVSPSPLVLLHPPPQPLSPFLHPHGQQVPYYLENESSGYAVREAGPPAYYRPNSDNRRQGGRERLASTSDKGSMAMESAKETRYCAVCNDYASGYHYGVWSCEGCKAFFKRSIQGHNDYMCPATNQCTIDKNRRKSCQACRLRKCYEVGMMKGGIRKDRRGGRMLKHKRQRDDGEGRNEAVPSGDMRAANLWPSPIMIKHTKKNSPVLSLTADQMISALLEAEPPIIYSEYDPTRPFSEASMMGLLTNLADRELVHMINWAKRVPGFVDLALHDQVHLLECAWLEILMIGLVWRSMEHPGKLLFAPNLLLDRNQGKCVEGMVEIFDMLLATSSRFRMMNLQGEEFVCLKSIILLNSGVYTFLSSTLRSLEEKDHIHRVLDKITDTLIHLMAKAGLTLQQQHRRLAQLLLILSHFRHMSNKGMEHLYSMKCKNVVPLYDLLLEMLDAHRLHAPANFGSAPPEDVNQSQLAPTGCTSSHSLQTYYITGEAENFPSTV
Outline: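 Scintillation counting of displaced radioligand gave the readout; bovine uterine membrane extract supplied the receptor. Measured 18 h post-dose, normalized to DMSO baseline. Single 25 uM duplicate screen preceded concentration-response follow-up.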

[12] = molecular target: Estrogen receptor (Homo sapiens) (UniProt P03372); test: NVS_NR_hER: NovaScreen (NVS) Nuclear Receptor Binding Assay for human Estrogen Receptor (ER) (AID 2283348)
Outline: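 Radioligand competitive displacement binding to estrogen receptor from MCF7 extract, cell-free; 18 h after dosing, scintillation read-out. Primary screen in duplicate at 25 uM; actives followed up in concentration series; loss of signal vs DMSO.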

[13] = molecular target: Bile acid receptor (Homo sapiens) (UniProt Q96RI1); test: NVS_NR_hFXR_Agonist: NovaScreen (NVS) Nuclear Receptor Binding Assay for human Farnesoid X Receptor Agonism (FXR) (AID 2283347)
Bile acid receptor (Homo sapiens), sequence (Q96RI1 whole entry, looked up): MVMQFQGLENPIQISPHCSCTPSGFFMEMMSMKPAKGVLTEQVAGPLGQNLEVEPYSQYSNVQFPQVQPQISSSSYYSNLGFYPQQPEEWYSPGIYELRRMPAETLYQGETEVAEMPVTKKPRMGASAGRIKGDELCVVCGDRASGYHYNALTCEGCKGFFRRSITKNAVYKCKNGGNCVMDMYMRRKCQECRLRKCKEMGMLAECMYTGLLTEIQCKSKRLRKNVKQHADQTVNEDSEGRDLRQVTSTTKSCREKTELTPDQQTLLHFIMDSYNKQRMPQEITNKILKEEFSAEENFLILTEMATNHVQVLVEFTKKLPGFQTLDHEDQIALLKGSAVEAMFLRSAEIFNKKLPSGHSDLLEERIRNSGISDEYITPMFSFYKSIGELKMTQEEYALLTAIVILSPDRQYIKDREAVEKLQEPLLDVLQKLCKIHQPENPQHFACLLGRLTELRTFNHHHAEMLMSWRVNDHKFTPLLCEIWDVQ
Outline: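 Cell-free TR-FRET binding assay with extracted human FXR protein, agonist format, read 1 h after dosing. Primary screen at 25 uM single concentration in duplicate, actives retested in concentration series; gain of signal versus DMSO.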

[14] = test system: guinea pig Histamine Receptor (H2), gene 100729734; test: NVS_GPCR_gH2: NovaScreen (NVS) G Protein-Coupled Receptor Assay for guinea pig Histamine Receptor (H2) (AID 2283342)
Outline: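 Radioligand displacement on guinea pig striatal membranes, 1 h after dosing, filter-based scintillation counting; loss of signal versus DMSO. Single-point screen at 25 uM in duplicate, then concentration-response up to 50 uM.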

[15] = molecular target: rat Glutamate, MK-801 Agonist Site (GluNMDA_MK801), Grin1 (gene 24408) (UniProt P35439); test: NVS_LGIC_rGluNMDA_MK801_Agonist: NovaScreen (NVS) Ligand-Gated Ion Channel Assay for rat Glutamate, MK-801 Agonist Site (GluNMDA_MK801) (AID 2283340)
Outline: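 Radioligand binding at MK-801 site in rat forebrain membranes, 1.5 h incubation, filter-based scintillation counting. Initially 25 uM in duplicate; actives then run in concentration-response up to 50 uM, fitted for gain of signal versus DMSO.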

[16] = molecular target: Bile acid receptor (Homo sapiens) (UniProt Q96RI1); test: NVS_NR_hFXR_Antagonist: NovaScreen (NVS) Nuclear Receptor Binding Assay for human Farnesoid X Receptor Antagonism (FXR) (AID 2283350)
Outline: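 Cell-free TR-FRET ligand-binding read-out on human FXR (NR1H4) in antagonist mode, measured 1 h after dosing. Primary screen in duplicate at 25 uM, actives retested in concentration series; signal loss scored versus DMSO.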

[17] = NVS_IC_rCaBTZCHL: NovaScreen (NVS) Ion Channel Assay for Calcium Channel, Type L, Benzothiazepine Site (CaBTZCHL) (AID 2283337)
Outline: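 Radioligand binding to the benzothiazepine site of L-type Ca channels in rat cortical membranes (cell-free), 1.5 h after dosing; filter-based scintillation counting. Loss of signal relative to DMSO baseline; primary single-concentration screen at 25 uM, actives then run in concentration series.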

Measured: AC50

Oc1ccccc1-c1ccccc1
inactive: [1] | [2] | [4] | [5]
active: NCBI gene 100848466 31.3 µM | [3] 11.2 µM and 25.5 µM

O=C(Nc1ccccc1)Nc1ccnc(Cl)c1
inactive: [1] | [8] | [4] | [5]
active: [6] 5.13 µM | [7] 9.2 µM | [2] 15.6 µM

CCCCOC(=O)c1ccccc1C(=O)OCCCC
active: [1] 22.1 µM [middle of 5 runs] | [2] 13.4 µM and 15.5 µM | [4] 35.4 µM and 46.5 µM and 60 µM | [5] 46.7 µM and 37.4 µM and 35.4 µM
inactive: [9] | NCBI gene 100848466 | [10] | [11] | [3] | [12]

O=C(O)COc1nc(Cl)c(Cl)cc1Cl
inactive: [1] | [10] | [4] | [5]
active: [2] 14.6 µM

COP(=S)(OC)Oc1nc(Cl)c(Cl)cc1Cl
active: [1] 17.9 µM | [2] 7 µM | NCBI gene 100848466 17.3 µM
inactive: [13] | [12] | [4] | [5]

CC1COC(Cn2cncn2)(c2ccc(Oc3ccc(Cl)cc3)cc2Cl)O1 (stereo not given)
inactive: [1] | [2] | [14] | [4] | [5]

CNC(=S)S
inactive: [1] | [2] | [15] | [10] | [4] | [5]

C#CCOS(=O)OC1CCCCC1Oc1ccc(C(C)(C)C)cc1 (stereo not given)
inactive: NCBI gene 100848466 | [10] | [4] | [16] | [5]
active: [1] 18.2 µM | [2] 14.5 µM

CCOP(=S)(OCC)SCn1c(=O)oc2cc(Cl)ccc21
inactive: [14] | [10] | [4] | [5]
active: [1] 2.65 µM | [2] 4.01 µM | NCBI gene 100848466 2.98 µM

COc1ccc(C(c2ccc(OC)cc2)C(Cl)(Cl)Cl)cc1
active: [12] 4.64 µM and 5.49 µM and 13.9 µM | [4] 13.8 µM and 21.6 µM and 14.4 µM | [5] 13 µM and 12.5 µM and 10.8 µM
inactive: [1] | [2] | NCBI gene 100848466 | [10] | [11] | [12] | [16]

C=CCC1=C(C)C(OC(=O)C2C(C=C(C)C)C2(C)C)CC1=O (stereo not given)
inactive: [1] | [2] | [14] | [11] | [3] | [13] | [12] | [4] | [5]

OC(c1ccc(Cl)cc1)(c1cncnc1)c1ccccc1Cl (stereo not given)
active: [2] 4.89 µM | [10] 25 µM
inactive: [1] | [7] | [17] | [11] | [3] | [12] | [4] | [5]

COC(=O)N(OC)c1ccccc1COc1ccn(-c2ccc(Cl)cc2)n1
active: [1] 0.105 µM | [2] 0.26 µM
inactive: [10] | [4] | [5]

Cc1ccc(-c2c(Cl)nc(C#N)n2S(=O)(=O)N(C)C)cc1
inactive: [1] | [2] | [10] | [12] | [4] | [5]

CCCCNC(=O)OCC#CI
inactive: [9] | [14] | NCBI gene 100848466 | [11] | [12] | [4] | [5]
active: [1] 38.2 µM and 41.3 µM | [2] 12.8 µM and 10.7 µM

CCCCC(CC)COC(=O)c1ccccc1C(=O)OCC(CC)CCCC (stereo not given)
active: [1] 8.75 µM | [2] 15.6 µM | [4] 66 µM
inactive: NCBI gene 100848466 | [10] | [11] | [12] | [5]

CCNc1nc(Cl)nc(NCC)n1
inactive: [2] | [10] | [11] | [4] | [5]
active: [1] 46.2 µM

CC1=C(C(=O)Nc2ccccc2)SCCO1
active: [1] 20.5 µM | [2] 12.3 µM
inactive: [4]

CNC(=O)ON=CC(C)(C)SC
inactive: [1] | NCBI gene 100848466 | [10] | [4] | [5]

CCOC(=O)C(Cl)Cc1cc(-n2nc(C)n(C(F)F)c2=O)c(F)cc1Cl (stereo not given)
inactive: [4] | [5]
active: [1] 25 µM | [2] 16.1 µM
